The supplement of paper PMC10849652
Targets with a hit are over-represented here; the source holds about 7,900 in all. About 0.6% of all pairs of compound and target were hits. Unmarked numbers belong to inactive results.

Experiments:
Experiment in all cases: log2 fold change, soluble protein after heating vs DMSO (PISA); higher = thermal stabilisation; K562 cells, 10 uM, 30 min; active = over 0.2 and 3.5 SD of the protein, either way, in both replicates (recomputed)
[1] = compound: CC1=C(C=C(C=C1)NC(=O)C2=CC(=CC=C2)C(C)(C)C#N)NC3=CC4=C(C=C3)N=CN(C4=O)C
Procedure, shortened: (§1)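 K562 cells at 2×10^6 cells/mL were treated with 10 μM compound for 30 min. Aliquots were heated for 3 min across 48°C-58°C, pooled, and extracted in PBS with 0.5% NP-40 at 4°C; soluble protein was the supernatant after 21,000xg for 90 min. Soluble protein was quantified by TMTpro 16plex LC-MS/MS with channel sums equalised, and reported as log2 fold change in thermal stability against DMSO controls, with values from duplicates.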

[2] = compound: CC1=C(C=C(C=C1)NC(=O)C2=CC(=CC=C2)N(C)C)NC(=O)C3=CC=C(C=C3)O
Procedure, shortened: as §1

[3] = compound: CC1=CC=C(C=C1)SC2=C3C=C(SC3=CN=C2)C(=O)N
Procedure, shortened: as §1

[4] = compound: CC1=NC(=CC=C1)C2=C(N=C(N2)C(C)(C)C)C3=CC4=NC=CN=C4C=C3
Procedure, shortened: as §1

Nexturastat A = compound: CCCCN(Cc1ccc(C(=O)NO)cc1)C(=O)Nc1ccccc1 [Nexturastat A]
Procedure, shortened: as §1

vemurafenib = compound: CCCS(=O)(=O)Nc1ccc(F)c(C(=O)c2c[nH]c3ncc(-c4ccc(Cl)cc4)cc23)c1F [vemurafenib]
Procedure, shortened: as §1

[5] = compound: CCCS(=O)(=O)Nc1ccc(F)c(C(=O)c2c[nH]c3ncc(Cl)cc23)c1F
Procedure, shortened: as §1

[6] = compound: CCCc1cc(C)[nH]c(=O)c1CNC(=O)c1cc(-c2ccnc(N3CCN(C)CC3)c2)cc2c1cnn2C(C)C
Procedure, shortened: as §1

givinostat = compound: CCN(CC)Cc1ccc2cc(COC(=O)Nc3ccc(C(=O)NO)cc3)ccc2c1 [givinostat]
Procedure, shortened: as §1

barasertib = compound: CCN(CCCOc1ccc2c(Nc3cc(CC(=O)Nc4cccc(F)c4)[nH]n3)ncnc2c1)CCOP(=O)(O)O [barasertib]
Procedure, shortened: as §1

[7] = compound: CC[C@@H]1C(=O)N(C)c2cnc(Nc3ccc(C(=O)NC4CCN(C)CC4)cc3OC)nc2N1C1CCCC1
Procedure, shortened: as §1

volasertib = compound: CC[C@@H]1C(=O)N(C)c2cnc(Nc3ccc(C(=O)N[C@H]4CC[C@H](N5CCN(CC6CC6)CC5)CC4)cc3OC)nc2N1C(C)C [volasertib]
Procedure, shortened: as §1

[8] = compound: CC[C@H](C)N1C=C(C2=C(C=C(C=C21)C3=CN=C(C=C3)N4CCNCC4)C(=O)NCC5=C(C=C(NC5=O)C)C)C
Procedure, shortened: as §1

epoxomicin = compound: CC[C@H](C)[C@@H](C(=O)N[C@@H]([C@@H](C)O)C(=O)N[C@@H](CC(C)C)C(=O)[C@]1(CO1)C)NC(=O)[C@H]([C@@H](C)CC)N(C)C(=O)C [epoxomicin]
Procedure, shortened: as §1

[9] = compound: CCn1c(C(=O)N(C2CC2)C2CC2)cc2c3c(ncn3C)c(Nc3cc(C)n(C)n3)nc21
Procedure, shortened: as §1

[10] = compound: CCn1cc(-c2ccnc3[nH]c(-c4cccc(CN(C)C)c4)cc23)c(-c2ccc(NC(=O)N(C)C)cc2)n1
Procedure, shortened: as §1

[11] = compound: CN(C)CC(=O)Nc1ccc2[nH]c(=O)c3ccccc3c2c1
Procedure, shortened: as §1

rosiglitazone = compound: CN(CCOC1=CC=C(C=C1)C[C@H]2C(=O)NC(=O)S2)C3=CC=CC=N3 (racemic) [rosiglitazone]
Procedure, shortened: as §1

[12] = compound: CN1C2=C(C3=C1C(=O)N(N=C3)CC4=CC(=CC=C4)N)SC(=C2)S(=O)C
Procedure, shortened: as §1

[13] = compound: CN1CCC(CNc2ccc3ncc(-c4cccc(OC(F)(F)F)c4)n3n2)CC1
Procedure, shortened: as §1

UniProt P78356, sequence (P78356 whole entry, looked up): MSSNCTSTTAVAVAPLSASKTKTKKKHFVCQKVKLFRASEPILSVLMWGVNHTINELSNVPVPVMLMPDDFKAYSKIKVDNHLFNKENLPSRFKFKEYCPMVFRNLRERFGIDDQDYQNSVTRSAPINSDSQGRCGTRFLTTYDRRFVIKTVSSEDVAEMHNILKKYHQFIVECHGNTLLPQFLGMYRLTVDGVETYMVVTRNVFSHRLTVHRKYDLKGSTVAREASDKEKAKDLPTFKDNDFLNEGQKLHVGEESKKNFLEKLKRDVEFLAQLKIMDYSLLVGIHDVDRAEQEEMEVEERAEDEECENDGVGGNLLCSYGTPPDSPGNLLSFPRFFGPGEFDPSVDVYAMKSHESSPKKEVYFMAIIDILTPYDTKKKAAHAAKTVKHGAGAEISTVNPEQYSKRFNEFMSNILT
UniProt P17980, sequence (P17980 whole entry, looked up): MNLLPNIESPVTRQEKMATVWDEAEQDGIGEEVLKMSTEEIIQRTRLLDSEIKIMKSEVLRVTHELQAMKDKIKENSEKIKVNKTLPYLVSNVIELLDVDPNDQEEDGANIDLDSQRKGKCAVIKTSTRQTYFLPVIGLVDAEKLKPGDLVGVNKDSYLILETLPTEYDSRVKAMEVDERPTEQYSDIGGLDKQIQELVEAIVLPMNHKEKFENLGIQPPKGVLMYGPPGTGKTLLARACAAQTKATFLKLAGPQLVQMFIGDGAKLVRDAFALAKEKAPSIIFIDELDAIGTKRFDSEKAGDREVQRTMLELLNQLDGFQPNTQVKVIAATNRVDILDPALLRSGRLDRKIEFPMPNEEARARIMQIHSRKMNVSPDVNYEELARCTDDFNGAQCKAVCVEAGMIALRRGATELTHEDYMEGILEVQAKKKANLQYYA
UniProt P11498, sequence (P11498 whole entry, looked up): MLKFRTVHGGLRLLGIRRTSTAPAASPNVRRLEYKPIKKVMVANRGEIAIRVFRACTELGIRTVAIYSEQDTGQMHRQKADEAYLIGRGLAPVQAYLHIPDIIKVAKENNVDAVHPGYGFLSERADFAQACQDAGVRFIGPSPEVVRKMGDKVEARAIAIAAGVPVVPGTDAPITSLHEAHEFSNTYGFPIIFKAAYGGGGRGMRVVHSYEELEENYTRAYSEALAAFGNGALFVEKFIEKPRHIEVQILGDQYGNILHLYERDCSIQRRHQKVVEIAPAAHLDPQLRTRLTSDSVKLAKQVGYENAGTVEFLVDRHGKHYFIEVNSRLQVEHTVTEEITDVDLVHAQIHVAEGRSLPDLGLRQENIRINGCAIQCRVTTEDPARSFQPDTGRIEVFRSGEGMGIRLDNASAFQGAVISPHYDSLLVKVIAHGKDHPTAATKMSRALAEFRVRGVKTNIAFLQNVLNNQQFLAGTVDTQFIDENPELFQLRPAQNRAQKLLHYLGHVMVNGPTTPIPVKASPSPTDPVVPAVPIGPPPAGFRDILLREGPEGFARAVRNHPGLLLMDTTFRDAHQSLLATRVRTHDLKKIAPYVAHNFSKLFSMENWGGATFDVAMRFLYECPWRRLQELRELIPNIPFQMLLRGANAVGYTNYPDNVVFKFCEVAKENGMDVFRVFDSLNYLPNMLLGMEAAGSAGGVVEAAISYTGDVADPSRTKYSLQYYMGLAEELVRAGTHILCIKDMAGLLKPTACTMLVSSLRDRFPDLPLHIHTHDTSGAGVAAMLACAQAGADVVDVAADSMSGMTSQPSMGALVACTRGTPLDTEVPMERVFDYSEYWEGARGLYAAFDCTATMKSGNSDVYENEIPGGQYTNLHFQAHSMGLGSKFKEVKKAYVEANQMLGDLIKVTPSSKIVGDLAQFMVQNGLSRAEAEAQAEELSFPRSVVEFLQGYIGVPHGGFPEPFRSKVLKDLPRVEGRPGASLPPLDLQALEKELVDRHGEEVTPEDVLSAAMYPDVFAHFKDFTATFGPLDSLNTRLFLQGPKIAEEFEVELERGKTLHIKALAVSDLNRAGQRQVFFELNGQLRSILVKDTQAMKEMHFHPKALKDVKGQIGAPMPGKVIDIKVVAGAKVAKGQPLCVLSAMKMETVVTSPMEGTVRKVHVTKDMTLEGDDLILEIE
UniProt Q8IWE5, sequence (Q8IWE5 whole entry, looked up): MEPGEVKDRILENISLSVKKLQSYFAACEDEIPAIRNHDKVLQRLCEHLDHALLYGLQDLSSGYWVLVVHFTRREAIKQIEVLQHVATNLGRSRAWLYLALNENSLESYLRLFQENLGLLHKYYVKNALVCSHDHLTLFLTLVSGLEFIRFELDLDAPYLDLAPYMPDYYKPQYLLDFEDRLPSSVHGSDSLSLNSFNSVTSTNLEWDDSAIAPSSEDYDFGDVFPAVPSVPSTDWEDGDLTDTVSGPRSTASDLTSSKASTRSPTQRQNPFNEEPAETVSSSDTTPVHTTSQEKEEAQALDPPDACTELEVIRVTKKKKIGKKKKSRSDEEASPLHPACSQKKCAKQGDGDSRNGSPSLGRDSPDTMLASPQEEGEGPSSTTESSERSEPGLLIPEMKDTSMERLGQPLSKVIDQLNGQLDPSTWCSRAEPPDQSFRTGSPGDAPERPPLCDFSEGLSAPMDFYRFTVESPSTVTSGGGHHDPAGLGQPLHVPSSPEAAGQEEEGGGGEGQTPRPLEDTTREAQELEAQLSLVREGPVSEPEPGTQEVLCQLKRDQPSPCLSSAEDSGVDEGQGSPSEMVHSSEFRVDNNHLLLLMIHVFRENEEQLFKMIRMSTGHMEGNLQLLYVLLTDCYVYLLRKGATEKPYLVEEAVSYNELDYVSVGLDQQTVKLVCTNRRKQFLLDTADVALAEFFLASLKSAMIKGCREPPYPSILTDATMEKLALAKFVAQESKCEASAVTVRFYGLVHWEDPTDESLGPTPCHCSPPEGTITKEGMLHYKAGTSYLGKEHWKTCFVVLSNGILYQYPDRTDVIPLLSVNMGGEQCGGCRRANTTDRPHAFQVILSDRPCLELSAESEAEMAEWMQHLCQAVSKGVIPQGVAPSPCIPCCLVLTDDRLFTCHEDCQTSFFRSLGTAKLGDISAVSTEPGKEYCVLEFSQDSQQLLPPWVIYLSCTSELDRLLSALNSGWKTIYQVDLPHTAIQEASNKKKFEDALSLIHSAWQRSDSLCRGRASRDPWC
UniProt O60925, sequence (O60925 whole entry, looked up): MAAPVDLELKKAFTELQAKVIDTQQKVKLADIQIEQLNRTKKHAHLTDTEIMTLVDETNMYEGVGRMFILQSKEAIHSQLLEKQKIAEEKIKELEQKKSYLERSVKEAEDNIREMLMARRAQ
UniProt Q05209, sequence (Q05209 whole entry, looked up): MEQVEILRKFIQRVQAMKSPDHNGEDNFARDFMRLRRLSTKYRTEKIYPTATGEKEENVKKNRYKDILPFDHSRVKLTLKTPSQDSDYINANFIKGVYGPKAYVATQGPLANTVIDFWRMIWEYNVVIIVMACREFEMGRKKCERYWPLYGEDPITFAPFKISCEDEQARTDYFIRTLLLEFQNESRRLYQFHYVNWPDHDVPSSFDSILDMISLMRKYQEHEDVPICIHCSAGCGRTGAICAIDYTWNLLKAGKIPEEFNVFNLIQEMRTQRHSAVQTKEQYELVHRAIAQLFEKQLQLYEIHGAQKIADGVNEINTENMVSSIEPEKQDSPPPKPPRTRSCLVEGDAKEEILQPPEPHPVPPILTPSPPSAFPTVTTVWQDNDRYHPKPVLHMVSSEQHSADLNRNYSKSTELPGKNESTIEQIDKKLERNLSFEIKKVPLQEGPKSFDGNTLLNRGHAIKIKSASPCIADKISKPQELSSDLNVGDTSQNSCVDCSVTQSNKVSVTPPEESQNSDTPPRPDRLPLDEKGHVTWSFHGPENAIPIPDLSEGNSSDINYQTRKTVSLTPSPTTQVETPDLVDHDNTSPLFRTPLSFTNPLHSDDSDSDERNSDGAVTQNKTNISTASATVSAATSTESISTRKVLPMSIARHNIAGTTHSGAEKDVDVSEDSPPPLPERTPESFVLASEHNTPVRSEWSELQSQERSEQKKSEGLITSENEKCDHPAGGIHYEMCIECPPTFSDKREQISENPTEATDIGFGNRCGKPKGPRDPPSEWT
UniProt Q15008, sequence (Q15008 whole entry, looked up): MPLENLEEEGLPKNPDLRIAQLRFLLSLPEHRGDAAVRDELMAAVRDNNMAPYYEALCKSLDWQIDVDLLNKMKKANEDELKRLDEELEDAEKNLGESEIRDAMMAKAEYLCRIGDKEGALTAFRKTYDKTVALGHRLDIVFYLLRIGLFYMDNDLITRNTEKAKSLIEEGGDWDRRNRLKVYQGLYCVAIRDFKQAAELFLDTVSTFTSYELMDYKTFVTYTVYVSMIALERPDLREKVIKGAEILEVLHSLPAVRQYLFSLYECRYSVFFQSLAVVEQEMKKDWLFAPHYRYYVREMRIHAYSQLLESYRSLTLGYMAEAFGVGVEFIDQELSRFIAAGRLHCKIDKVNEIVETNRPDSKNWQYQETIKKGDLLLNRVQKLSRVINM
UniProt Q96KB5, sequence (Q96KB5 whole entry, looked up): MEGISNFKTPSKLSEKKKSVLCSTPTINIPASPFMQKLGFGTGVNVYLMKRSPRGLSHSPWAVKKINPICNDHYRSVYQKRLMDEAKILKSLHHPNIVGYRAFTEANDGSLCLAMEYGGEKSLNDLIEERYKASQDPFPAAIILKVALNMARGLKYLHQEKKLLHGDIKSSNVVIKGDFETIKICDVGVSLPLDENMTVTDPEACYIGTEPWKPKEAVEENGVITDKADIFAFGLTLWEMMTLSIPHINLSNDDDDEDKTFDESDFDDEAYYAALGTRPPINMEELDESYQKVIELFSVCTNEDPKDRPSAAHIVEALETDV
UniProt P54619, sequence (P54619 whole entry, looked up): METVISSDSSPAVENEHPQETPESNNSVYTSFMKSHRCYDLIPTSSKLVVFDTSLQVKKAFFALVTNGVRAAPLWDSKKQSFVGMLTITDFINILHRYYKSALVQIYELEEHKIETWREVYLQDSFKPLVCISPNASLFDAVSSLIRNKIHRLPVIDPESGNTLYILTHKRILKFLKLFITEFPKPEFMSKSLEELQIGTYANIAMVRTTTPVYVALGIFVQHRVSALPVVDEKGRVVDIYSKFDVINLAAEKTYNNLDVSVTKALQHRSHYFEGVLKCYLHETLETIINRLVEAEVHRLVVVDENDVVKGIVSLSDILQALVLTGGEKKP

Target | log2 fold change [1] | log2 fold change [2] | log2 fold change [3] | log2 fold change [4] | log2 fold change (Nexturastat A) | log2 fold change (vemurafenib) | log2 fold change [5] | log2 fold change [6] | log2 fold change (givinostat) | log2 fold change (barasertib) | log2 fold change [7] | log2 fold change (volasertib) | log2 fold change [8] | log2 fold change (epoxomicin) | log2 fold change [9] | log2 fold change [10] | log2 fold change [11] | log2 fold change (rosiglitazone) | log2 fold change [12] | log2 fold change [13]
PARL (UniProt Q9H300) | 0 | 0.025 | 0.02 | 0.002 | -0.098 | -0.014 | 0.057 | -0.036 | 0.068 | -0.022 | -0.059 | -0.008 | -0.009 | -0.076 | 0.031 | -0.062 | -0.035 | 0.035 | -0.004 | -0.134
PRKAG1 isoform 3 (UniProt P54619) | -0.042 | -0.006 | 0.007 | 0.037 | -0.01 | 0.026 | 0.002 | -0.026 | 0.014 | 0.013 | -0.018 | -0.207 | 0.048 | -0.024 | 0.002 | -0.033 | -0.015 | 0.033 | -0.009 | -0.299 (active)
PSMC3 (UniProt P17980) | 0.013 | 0.02 | -0.024 | -0.051 | 0.034 | -0.063 | -0.055 | 0.002 | -0.034 | -0.059 | 0.032 | 0.179 | -0.021 | -0.319 (active) | -0.028 | 0.079 | -0.031 | -0.038 | 0.021 | 0.018
PKM (UniProt P14618) | -0.013 | -0.005 | 0.001 | 0.014 | -0.054 | -0.012 | -0.01 | -0.023 | 0 | -0.011 | 0.018 | 0.037 | -0.035 | 0.001 | -0.002 | -0.007 | -0.015 | 0.015 | 0.002 | -0.017
PIK3R1 (UniProt P27986) | -0.08 | 0.001 | -0.019 | -0.046 | -0.018 | 0.047 | 0.058 | -0.054 | 0.028 | 0.038 | -0.04 | -0.142 | -0.018 | 0.036 | -0.015 | -0.072 | -0.002 | 0.095 | -0.064 | 0.127
PECAM1 (UniProt P16284) | -0.092 | -0.019 | -0.013 | -0.113 | 0.068 | -0.049 | 0.004 | -0.015 | 0.01 | 0.028 | 0.116 | 0.061 | -0.019 | -0.027 | 0.022 | -0.106 | 0.027 | 0.014 | -0.067 | 0.168
PSMC1 (UniProt P62191) | 0.024 | 0.033 | -0.038 | -0.069 | 0.026 | -0.064 | -0.06 | -0.012 | -0.073 | -0.073 | 0.038 | 0.129 | -0.015 | -0.342 (active) | 0.042 | 0.092 | -0.003 | -0.038 | 0.031 | 0.051
PCNT (UniProt O95613) | -0.104 | 0.068 | -0.117 | -0.116 | 0.007 | -0.122 | -0.103 | -1.05 | 0.255 | 0.045 | 0.08 | 0.131 | -0.147 | -0.177 | -0.105 | -0.002 | -0.101 | 0.05 | 0.158 | -0.567 (active)
PC (UniProt P11498) | 0.07 | -0.103 | 0.038 | 0.012 | -0.07 | 0 | 0.032 | 0.039 | 0.022 | 0.009 | -0.041 | -0.069 | 0.067 | 0.041 | -0.082 | -0.217 | 0.027 | 0.084 | -0.128 | 0.03
PSMD6 (UniProt Q15008) | -0.007 | -0.004 | -0.045 | -0.045 | 0.108 | -0.055 | -0.014 | 0.01 | -0.034 | -0.012 | 0.09 | 0.18 | 0.01 | -0.247 | -0.009 | 0.063 | -0.023 | -0.029 | 0.029 | 0.061
PBK (UniProt Q96KB5) | 0.01 | -0.056 | 0.069 | -0.001 | 0.037 | 0.124 | 0.14 | 0.144 | 0.143 | 0.145 | -0.18 | -0.601 (active) | 0.121 | -0.005 | -0.086 | -0.026 | 0.091 | 0.092 | 0.053 | -0.187
PFDN1 (UniProt O60925) | 0.039 | -0.131 | 0.089 | 0.041 | -0.071 | 0.172 | -0.019 | -0.016 | 0.004 | 0.002 | 0.044 | -0.009 | -0.004 | 0.183 | 0.02 | -0.019 | 0 | 0.003 | -0.119 | 0.113
PTPN12 (UniProt Q05209) | -0.026 | -0.071 | -0.037 | -0.034 | 0.162 | -0.002 | 0.04 | 0.07 | 0.072 | 0.127 | -0.119 | -0.465 (active) | 0.063 | -0.012 | -0.077 | 0.027 | 0.015 | 0.014 | 0.079 | -0.043
PIP4K2B (UniProt P78356) | -0.055 | -0.048 | 0.033 | 0.026 | -0.088 | 0.045 | 0.02 | 0.039 | -0.076 | 0.004 | 0.573 (active) | 0.776 (active) | -0.089 | 0.015 | -0.036 | -0.054 | 0.029 | 0.005 | 0.172 | 0.231
PLEKHM2 (UniProt Q8IWE5) | 0.064 | 0.035 | 0.052 | -0.011 | -0.028 | 0.075 | 0.124 | 0.038 | 0.177 | 0.076 | -0.127 | -0.177 | 0.009 | 0.037 | -0.051 | -0.175 | 0.003 | 0.034 | -0.04 | -0.357 (active)
PRKACA (UniProt P17612) | -0.002 | -0.008 | -0.023 | 0.043 | 0.099 | 0.015 | 0.019 | -0.019 | 0.006 | -0.008 | -0.028 | -0.046 | 0.068 | -0.072 | -0.048 | -0.058 | 0 | 0.033 | -0.003 | 0.085
